{
  "source": "PubChem BioAssay AID1645860",
  "about": "(Buhrlage Lab, Dana-Farber Cancer Institute and Novartis …, 2021)",
  "note": "In all, about 47,000 compounds went through this assay and about 2,500 (5.3%) were called active. Cut-off read from the data, not from the text of the source: active = inhibition above about 30%; inactive = the rest. The sample as a whole holds a higher share of actives than the screen did.",
  "data": [
    {"target": "Ubiquitin carboxyl-terminal hydrolase 30 (Homo sapiens) (UniProt Q70CQ3)", "sequence (Q70CQ3 whole entry, looked up)": "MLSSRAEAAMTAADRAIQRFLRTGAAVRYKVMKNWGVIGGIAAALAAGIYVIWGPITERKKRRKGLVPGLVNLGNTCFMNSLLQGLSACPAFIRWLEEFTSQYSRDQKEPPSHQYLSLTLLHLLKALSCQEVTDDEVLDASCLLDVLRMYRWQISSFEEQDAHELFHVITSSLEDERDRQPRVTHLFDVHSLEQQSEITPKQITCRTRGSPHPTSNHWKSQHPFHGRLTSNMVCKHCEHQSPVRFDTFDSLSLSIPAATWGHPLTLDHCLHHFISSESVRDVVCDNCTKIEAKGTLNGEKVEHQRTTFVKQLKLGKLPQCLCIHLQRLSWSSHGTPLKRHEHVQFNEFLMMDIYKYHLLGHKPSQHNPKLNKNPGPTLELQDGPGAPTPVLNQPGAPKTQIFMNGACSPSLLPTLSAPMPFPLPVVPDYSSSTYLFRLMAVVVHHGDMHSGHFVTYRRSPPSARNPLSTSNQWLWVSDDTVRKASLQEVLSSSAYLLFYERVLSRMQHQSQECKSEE", "assay": "inhibitors of human USP30 deubiquitinase (AID 1645860)", "settings": "purified USP30, Ub-rhodamine cleavage fluorescence; at 25 µM; stronger effect = higher value", "values": [
      {"molecule": "COc1ccc(N(CC(=O)NCc2ccco2)S(=O)(=O)c2ccccc2[N+](=O)[O-])c(OC)c1", "inhibition": "3.13% (inactive)"},
      {"molecule": "COc1ccc(SCc2nc(N)nc(Nc3ccccc3)n2)cc1", "inhibition": "-33% (inactive)"},
      {"molecule": "O=C(Cn1cc(S(=O)(=O)Cc2ccccc2F)c2ccccc21)N1CCCCCC1", "inhibition": "3.16% (inactive)"},
      {"molecule": "COc1ccc(CNC(=O)c2ccccc2N2C(=O)N3CCc4c([nH]c5ccccc45)[C@@]3(C)C2=O)cc1", "inhibition": "41.7% (active)"},
      {"molecule": "O=C(Cn1cnc2ccccc21)N1CCCc2ccccc21", "inhibition": "-7.37% (inactive)"},
      {"molecule": "Cc1ccc(NC(=O)CCC(=O)N(c2ccccc2)c2ccccc2)cc1Cl", "inhibition": "17.2% (inactive)"},
      {"molecule": "CCN1CCc2nc(-c3ccccc3)n(CC(=O)Nc3cccc(Cl)c3C)c(=O)c2C1", "inhibition": "-97% (inactive)"},
      {"molecule": "Cc1ccnc(Nc2nc(-c3ccccc3)c3cc(Cl)ccc3n2)n1", "inhibition": "82.8% (active)"},
      {"molecule": "COc1ccc(-c2ocnc2C(=O)NCc2ccc(OC)c(OC)c2)cc1", "inhibition": "-6.37% (inactive)"},
      {"molecule": "COc1ccc(C(CNC(=O)c2oc3ccccc3c2C)N2CCOCC2)cc1", "note": "(stereo not given)", "inhibition": "0.732% (inactive)"},
      {"molecule": "Clc1ccc(C2NC3=NCN(Cc4ccco4)CN3c3nc4ccccc4n32)cc1", "note": "(stereo not given)", "inhibition": "36.4% (active)"},
      {"molecule": "CC(=O)c1cccc(NC(=O)c2cccc(-c3nc(-c4ccccc4)no3)c2)c1", "inhibition": "-9.31% (inactive)"},
      {"molecule": "COc1ccccc1NC(=O)c1cccc(S(=O)(=O)N2CCc3ccccc32)c1", "inhibition": "-7.37% (inactive)"},
      {"molecule": "CN(C)c1ccc(CNC(=O)c2cc(CN3CCOCC3)on2)cc1", "inhibition": "22% (inactive)"},
      {"molecule": "CCCN1CCN(Cc2nc(-c3ccc(N4CCCCCC4)nc3)no2)CC1", "inhibition": "-26.8% (inactive)"},
      {"molecule": "O=C(Cn1cccc(-c2nc(-c3ccccc3)no2)c1=O)Nc1ccccc1F", "inhibition": "-12.8% (inactive)"},
      {"molecule": "Cc1ccccc1NC(=O)Cc1csc2nc(-c3ccc(F)cc3)cn12", "inhibition": "88.4% (active)"},
      {"molecule": "CC(CNC(=O)c1csc(C(=O)N2CCCC2)n1)c1ccccc1", "note": "(stereo not given)", "inhibition": "-12% (inactive)"},
      {"molecule": "Cc1cccc(NC(=O)c2csc(-c3cn(C)c4ncccc34)n2)c1", "inhibition": "-7.75% (inactive)"},
      {"molecule": "O=C(Nc1nnc(-c2cccs2)o1)C1CCCCC1", "inhibition": "10.9% (inactive)"},
      {"molecule": "COc1ccc(C2=CC(c3ccc(Cl)cc3)n3ncc(C(=O)Nc4ccccc4)c3N2)cc1", "note": "(stereo not given)", "inhibition": "-15.7% (inactive)"},
      {"molecule": "O=C(CSc1nnc(-c2ccc3c(c2)OCO3)n1-c1ccccc1)OCC(=O)c1ccccc1", "inhibition": "69.9% (active)"},
      {"molecule": "Cc1oc(-c2ccccc2)nc1C(=O)N(C)Cc1cccc(Cl)c1Cl", "inhibition": "-7.53% (inactive)"},
      {"molecule": "CCN1CCC2(CC1)OC(=O)C(C)=C2C(=O)NCc1ccccc1OC", "inhibition": "3.07% (inactive)"},
      {"molecule": "O=C1NCCCC12CCN(Cc1cnc3ccccc3n1)CC2", "inhibition": "10.3% (inactive)"}
    ]}
  ]
}
